Laboratory results from ChEMBL document CHEMBL1157539, “Thousands of chemical starting points for antimalarial lead identification” (Nature, 2010).

System: HepG2
Test: GSK_TCMDC: Percent inhibition of human HepG2 cell line. Test compounds present at 10uM.
Assay type: functional

Row | Compound | Inhibition [%]
1 | Cc1cccc2nc(C(=O)Nc3nc(CN4CCC(C)CC4)cs3)cn12 | 0
2 | Cc1nn(-c2ccccc2)nc1C(=O)NC1CCN(CCNC(=O)c2ccc(Cl)c(Cl)c2)CC1.O=C(O)C(F)(F)F | 15
3 | COc1ccc(S(=O)(=O)N(c2cc(Br)cc3c2OCC3)S(=O)(=O)c2ccc(OC)c(N3CCN(C)CC3)c2)cc1N1CCN(C)CC1 | 67
4 | O=C(Nc1ccc(OC2CCN(Cc3ccc(F)cc3)C2)cc1)c1ccco1.O=C(O)C(F)(F)F (configuration not stated) | 0
5 | Cc1cc2[nH]c(-c3ccc(C(=O)NCCCN4CCN(c5cccc(Cl)c5)CC4)cc3F)nc2cc1Cl | 0
6 | COc1cccc(CN2Cc3ccccc3OC3(CCN(Cc4c[nH]c5cnccc45)CC3)C2)c1.O=C(O)C(F)(F)F | 39
7 | CN(C)CCOc1ccc2c(c1)OC(C)(C)C=C2c1cccc2ccccc12.Cl | 66
8 | COc1ccccc1N1CCN(CCCCNC(=O)c2ccc(NC(=O)c3cc4ccccc4o3)cc2)CC1 | 9
9 | O=C(CN1CCN(C(C(=O)Nc2cc(C(F)(F)F)ccc2Cl)c2ccccc2)CC1)NC1CC1 (configuration not stated) | 0
10 | CCCc1cc(Cc2cnc(N)nc2N)cc(CCC)c1OCCCCC(=O)OC | 0
11 | CN(C)C(S)=NN=Cc1cccc(O)c1O | 11
12 | CC(=O)Oc1c(C(=O)C2CCC(C(C)(C)C)CC2)c(OC(C)=O)c2ccccc2c1OC(C)=O (configuration not stated) | 9
